From PubChem
The list is not random: actives were taken first. Their share in the collection is about 0.88%.
MBNL1-CUG inh: blocks human MBNL1 binding to CUG repeat RNA; 280,000 tested, 0.036% active; Potency, µM (top dose mostly 57.5 µM), usual class: inhibitors; TR-FRET MBNL1-His/biotin-(CUG)12 binding, 665/545 ratio; AID 2675; Q9NR56; active = well fitted inhibition curve with a large enough effect in the signal ratio, with a control signal flat, not every such curve was filed as active; inconclusive = small, poorly fitted or top-dose-only effect, or effect the other way, or a change in a side signal; inactive = no such curve, though single readings can be large or run the other way; the % refers to the signal ratio
Target sequence (Q9NR56 whole entry, looked up): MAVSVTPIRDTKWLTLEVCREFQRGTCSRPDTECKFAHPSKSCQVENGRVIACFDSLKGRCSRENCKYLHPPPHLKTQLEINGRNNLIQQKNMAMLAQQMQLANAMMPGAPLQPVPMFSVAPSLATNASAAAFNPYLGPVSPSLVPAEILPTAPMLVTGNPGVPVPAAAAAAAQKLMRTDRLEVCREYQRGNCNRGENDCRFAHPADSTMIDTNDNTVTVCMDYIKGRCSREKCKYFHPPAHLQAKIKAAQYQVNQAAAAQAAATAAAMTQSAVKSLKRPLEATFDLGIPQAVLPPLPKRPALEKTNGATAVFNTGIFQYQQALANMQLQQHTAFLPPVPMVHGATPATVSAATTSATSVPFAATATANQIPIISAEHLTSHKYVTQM
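MBNL1-His + Biotin-(CUG)12, cpd titration 92 nM–58 uM; Tb anti-His Ab 0.055 ng/ul, SA-XL665 5 nM (final); 60 min RT; ratiometric 665/545 nm, Ex 340 nm; normalized to buffer and full-complex controls.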
CBFb-RUNX1 inh: blocks binding between human CBF-beta and RUNX1. Q01196+Q13951. AlphaScreen CBFb-His/RUNX1-biotin binding, biochemical. 230,000 tested, under 10 active. Potency, µM (highest dose often 59.8 µM), usual class: inhibitors
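Inhibition was taken as any reduction in AlphaScreen signal from the CBF-beta–RUNX1 pair (His and biotin tags, 30 nM each), measured after compound (15 min) and bead (90 min) incubations at room temperature.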
TRHR enhancer: allosterically enhances the human TRH receptor; enhancement, % at 2 µM; 360,000 tested, 0.66% active; TRHR cells, fluo-8 calcium fluorescence, EC20 TRH enhancement; P34981; in the data active = enhancement above about 30%
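TRHR-expressing cells loaded with fluo-8 calcium dye were read kinetically (ex 480/em 530) during compound addition, then stimulated with an EC20 of TRH (10 nM final). Enhancement of the Gq-mediated intracellular calcium response was scored.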
TRHR agonist: agonists of human TRH receptor; P34981; 360,000 tested, 0.18% active; activation, % at 2 µM; TRHR cells, calcium flux fluo-8, FDSS agonist mode; in the data active = activation above about 30%
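TRHR-expressing cells loaded with fluo-8 calcium dye; 23 nL library compound pin-transferred, kinetic FDSS fluorescence (Ex 480/Em 530) recorded about 180 s for agonist-induced calcium release, before a 10 nM TRH EC20 addition for potentiator mode.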
IL-2 act: activates IL-2 in a cell-based reporter assay | AID 652025 | activation, % (series mostly up to about 46 µM) | IL-2 activation reporter assay, cell-based qHTS; stimulated with anti-CD3/CD4/CD28 beads; in transgenic mouse T cells | 360,000 tested, 0.065% active; in the data active = activation above about 50%; inconclusive = mostly about 30% to 49%
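First, unstimulated transgenic mouse T cells were exposed to compound for 60 min. Next, anti-CD3/anti-CD4-coated beads with anti-CD28 were added. Finally, after 18 h at 37 degrees C, EGFP and DsRed were imaged.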
Epigenetic derep: derepresses silenced GFP reporter in murine cells. murine LDR cells, GFP reporter derepression, 30 h. Potency, µM (top dose mostly 53.9 µM), hits mostly activators. 280,000 tested, 0.2% active; also: nearly all actives have a fitted effect of over 60% in size
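In this reporter-derepression format, murine cells bearing a silenced integrated CMV-GFP locus incubate with test compound (30 h, 37 C), then are washed and imaged; fluorescent objects of 20–120 um count as induced cells.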
Numbers stand for hits; - = inactive; ? = inconclusive; . = no result shown. Unless noted, calls follow the shape of the dose curve; as a rule, active = well fitted curve in the direction sought with a large enough effect; inconclusive = small, poorly fitted or top-dose-only effect, or another doubt; inactive = no such curve, though single readings can be large; an effect the other way counts as inactive or inconclusive.

SMILES	MBNL1-CUG inh	CBFb-RUNX1 inh	TRHR enhancer	TRHR agonist	IL-2 act	Epigenetic derep
O=C1CN(C(=O)N[C@@H](Cc2ccccc2)C(=O)N[C@H](C(=O)O)c2ccccc2)c2ccccc2N1	-	.	-	-	-	.
COc1cccc(/C(O)=C/c2nc3ccc(C(=O)NCCc4ccc(Cl)cc4)cc3[nH]c2=O)c1	-	-	-	-	?	7.9µM
COc1ccc(/C=N/NC(=O)CNC(=O)c2ccc3c(c2)OCCO3)c(C(=O)O)c1OC	-	.	30.1	-	-	.
Cc1ccc(S(=O)(=O)NCC(=O)OCc2csc(-c3ccccc3)n2)cc1	.	-	33	-	-	-
Cc1ccc(NC(=O)c2cnc3sc(N4CCOCC4)nn3c2=O)cc1N(C)C	.	.	-	-	.	-
Cc1ccc(C(=O)NCC(c2ccco2)N2CCc3ccccc32)cc1C (stereo unspecified)	.	.	-	-	-	.
CCN1/C(=C/c2ccc3cc(C)cc(C)c3[n+]2CC)Sc2cc(C)ccc21	.	?	35	-	-	16µM
COc1cccc(NC(=O)c2cc3cccc(OC)c3o/c2=N\O)c1	-	.	-	-	.	.
CCN(CC)S(=O)(=O)c1cc(C(=O)Nc2ccccc2C(=O)O)ccc1OC	-	-	39	-	-	-
CN(C)S(=O)(=O)N1CCN(c2cc(Cl)ccc2Cl)CC1	-	-	35.1	-	-	-
C/C(CC(=O)Nc1ccccc1)=N\NC(=O)COc1ccc(C)cc1Br	.	-	34	-	-	-
CCc1ccc(NC(=O)C/C(C)=N/NC(=O)COc2ccc(C)cc2Br)cc1	-	.	-	-	-	.
O=C1c2ccccc2-c2onc3ccc(Oc4ccccc4)c1c23	?	-	32.0	-	-	?
Cc1ccccc1N(C)S(=O)(=O)c1nnc(NC(=O)C(C)C)s1	.	.	-	-	.	22.4µM
COc1cc(OC)cc(C(=O)NCC(=O)NCCN2C(=O)S/C(=C\c3ccccc3Cl)C2=O)c1	.	.	-	-	-	.
Cc1ccccc1Nc1nc(N)nc(-c2oc3ccccc3c2C)n1	.	-	35	-	-	-
CN(CC(=O)N1CCCC1)S(=O)(=O)c1ccc(Cl)cc1	-	-	30	-	-	-
Cc1cc2oc(C(=O)Nc3ccc(S(=O)(=O)N(C)Cc4ccccc4)cc3)cc(=O)c2cc1C	.	.	31	-	.	-
O=C(O)/C=C/c1cc(F)c(S(=O)(=O)N2CCN(S(=O)(=O)c3ccc4c(c3)OCCO4)CC2)cc1F	.	.	-	-	.	.
CN(C)c1ccc(/C=C/C(=O)c2c(O)c3ccccc3oc2=O)cc1	-	-	-	38.4	-	?
O=c1oc2c3c4c(cc2c(C(F)(F)F)c1CCN1CCOCC1)CCCN4CCC3	-	-	-	95	-	?
CCC(C(=O)Nc1cccc(C#N)c1)n1nc(-c2ccccc2)ccc1=O (stereo unspecified)	.	.	-	-	.	-
CCN1CCOC(=O)C1CC(=O)Nc1cc(Cl)ccc1C (stereo unspecified)	.	.	-	-	.	-
COc1ccc(N2CCN(Cc3nnc(-c4cccc(Br)c4)o3)CC2)cc1	.	.	-	-	.	-
COC(=O)C1=C(C)N(Cc2ccccc2)C(=NCC2CC2)N[C@H]1c1ccccc1	-	.	-	-	-	.
SMILES	MBNL1-CUG inh	CBFb-RUNX1 inh	TRHR enhancer	TRHR agonist	IL-2 act	Epigenetic derep
Cc1ccc(C)c(S(=O)(=O)N2CCN(C(=O)C3CCN(c4ncnc5sc(C)c(C)c45)CC3)CC2)c1	.	.	34.3	-	-	.
CN1/C(=C\C=C2/C(=O)Oc3ccccc3C2=O)C(C)(C)c2ccccc21	?	-	-	217.0	80.4	14.1µM
Cc1ccc(-c2nnn(C/C(N)=N/O)n2)cc1	-	-	36	-	-	?
Cc1ccc(/C=N\NC(=O)Cn2nnc3ccccc32)o1	-	-	32.6	-	-	-
COc1ccc(OC)c(-c2cc(C(=O)NC(C)c3ccccc3)no2)c1 (stereo unspecified)	.	.	-	-	.	-
CC(C)CC(N)c1cn([C@@H](CCC(=O)O)C(=O)N2CCNCC2)nn1 (stereo partly specified)	-	-	-	-	-	-
Nc1c(C=C2C=CC(=O)C=C2)c(=O)nc2sc(CC(=O)N3CCOCC3)nn12	-	.	-	-	-	.
O=C(CC1N=C2c3ccccc3N=C(SCc3ccccc3Cl)N2C1=O)NCCc1ccccc1 (stereo unspecified)	.	.	-	-	.	-
COC(=O)c1ccc(N=C2SCC(=O)N2C)cc1	-	.	37	-	-	.
COc1ccc(OC)c(C(=O)c2coc3ccc(O)cc23)c1	-	-	40	-	-	-
CCSc1ncc(Cl)c(C(=O)Nc2sc3c(c2C(=O)NCCCOC)CCCC3)n1	.	.	-	-	.	3.55µM
Cn1cc(S(=O)(=O)c2ccccc2)c(=O)c2cc(F)c(N3CCN(c4ccccc4)CC3)cc21	.	.	-	-	.	-
COc1cc(/C=C2\SC(=O)N(CCNC(=O)c3sc4cc(F)ccc4c3Cl)C2=O)cc(OC)c1OC	-	-	-	-	-	17.8µM
CCOc1cc(/C=C2\CCCc3c2nc2ccccc2c3C(=O)O)ccc1OC	?	.	-	151.1	-	.
CC(C)C(=O)NNC(=O)c1csc(-c2cccs2)n1	?	-	32	-	-	-
COc1cccc(/C=N/NC(=S)NCCc2ccccc2)c1OC	-	.	-	-	-	.
Cc1cc(C)n(-c2nc3ccccc3nc2N2CCCC2)n1	-	-	-	-	-	-
O=[N+]([O-])c1cccnc1N1CCOCC1	?	-	-	-	-	-
CC(C)Oc1ccc(CNC(=O)c2ccc3c(c2)nc2n3CCOC2)cc1	.	.	-	-	.	-
COc1nc(N2CCOCC2)nc(C)c1[N+](=O)[O-]	.	-	-	-	-	-
COc1ccc(CNCc2ccccc2C(F)(F)F)cc1	-	.	-	-	-	.
N#Cc1cccc(NC(=O)CSc2ccc3c4c(cccc24)C(=O)c2ccccc2-3)c1	?	-	-	-	-	5µM
CCOc1ccc(NC(=O)CCc2nc3cccnc3n2Cc2ccc(OC)cc2)cc1	.	.	-	-	.	-
CN1C(=O)CSC1=Nc1ccc(Br)cc1	-	.	-	-	-	.
CCNc1nc(Oc2ccc(=O)[nH]n2)nc(SC)n1	-	-	31.6	-	-	-
CCCCOc1ccc(C(=O)N/C(=C/C=C/c2ccccc2)C(=O)NC)cc1	-	-	-	-	-	-
CCn1cc(CNC(=O)c2cc(-c3ccc(C)cc3)nc3ccc(Br)cc23)c(C)n1	.	.	-	-	.	16µM
